High-throughput results deposited in PubChem BioAssay by National Center for Advancing Translational Sciences (NCATS).
Rows were chosen to be rich in hits. Some 21% of all compounds tested hit in one or more screens of this group.
DRD3 agonist = qHTS of D3 Dopamine Receptor Agonist: qHTS; D(3) dopamine receptor (Homo sapiens), P35462; D3R DiscoveRx beta-arrestin cells, luminescence, 90 min; max activation, %; 0.58% of 410,000 active; AID 652048, 2013; in the data active = max activation above about 30%; note: 0% is about no effect
Target sequence (P35462 whole entry, looked up): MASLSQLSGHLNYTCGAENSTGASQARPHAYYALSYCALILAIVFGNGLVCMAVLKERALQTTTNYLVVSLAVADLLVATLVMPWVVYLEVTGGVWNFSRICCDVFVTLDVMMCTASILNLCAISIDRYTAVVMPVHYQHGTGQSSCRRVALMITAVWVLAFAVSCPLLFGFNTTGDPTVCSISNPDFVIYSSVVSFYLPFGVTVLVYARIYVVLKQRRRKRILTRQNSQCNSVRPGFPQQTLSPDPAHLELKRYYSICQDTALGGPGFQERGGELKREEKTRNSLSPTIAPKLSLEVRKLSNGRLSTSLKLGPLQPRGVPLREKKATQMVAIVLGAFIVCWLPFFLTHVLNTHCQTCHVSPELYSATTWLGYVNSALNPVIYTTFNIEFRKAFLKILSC
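Agonist-mode cell screen: cells plated at 1500/well and incubated overnight at 37 °C, then exposed to library compounds for 90 min at 37 °C. Detection reagent was added for 30–60 min at room temperature, and luminescence was read.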
IL1B secr inh = qHTS for Inhibitors of Inflammasome Signaling: IL-1-beta AlphaLISA Primary Screen. THP-1 LPS/ATP IL-1B secretion, AlphaLISA, 16 h; active compounds read low. activity change, % at 57.5 µM. 4.7% of 360,000 active; in the data active = activity change below about -50%; inconclusive = mostly about -30% to -49%; note: % is set by controls: 0 for no effect and ±100 for the full control effect
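THP-1 cells pretreated 1 hr with compounds (up to 57.5 uM final), then stimulated with LPS (250 ng/mL final) plus ATP (1.25 mM final); secreted IL-1B measured by AlphaLISA after 16 hr, decreased signal indicating inhibition.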
DRD3 antagonist = qHTS of D3 Dopamine Receptor Antagonist: qHTS; D3R cells, DiscoveRx beta-arrestin luminescence, antagonist mode; active compounds read low; max response, negative = inhibition, %; 2.5% of 360,000 active; D(3) dopamine receptor (Homo sapiens), P35462; in the data active = max response below about -50%; inconclusive = no clear call, values can overlap the other calls; note: % is set by controls: 0 for no effect and ±100 for the full control effect
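Cells expressing the human receptor were seeded at 1500 cells/well, incubated overnight at 37 degrees C in 5% CO2, then exposed to library compounds with dopamine controls for 90 minutes at 37 degrees C before luminescent detection.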
DT40 TDP1 CPT = qHTS for Inhibitors of human tyrosyl-DNA phosphodiesterase 1 (TDP1): qHTS in cells in presence of CPT. chicken DT40 Tdp1-/-;hTDP1 cells + 20 nM CPT, ATP luminescence, 48 h. Potency, µM (doses to about 46.2 µM), for the others: at the highest dose activity change, negative = growth inhibition, usual class: inhibitors. 12% of 420,000 active. AID 686979, 2013; note: potency is the fitted concentration of half-maximal effect; % is set by controls: 0 for no effect and ±100 for the full control effect; nearly all actives have a fitted effect of over 55% in size
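Cell growth measured by CellTiter-Glo luminescence after a minimum 48 h, 37 C compound exposure with 20 nM CPT in Tdp1-knockout DT40 cells stably expressing hTDP1, seeded 400/well; qHTS titration format.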
TDP1 cell noCPT = qHTS for Inhibitors of human tyrosyl-DNA phosphodiesterase 1 (TDP1): qHTS in cells in absence of CPT | Potency, µM (titrated, usually from 46.2 µM), for the others: at the top dose activity change, negative = growth inhibition, actives largely listed as inhibitors | 15% of 420,000 active | DT40 Tdp1-/- hTDP1 cells, no CPT, ATP luminescence, 48 h; note: potency is the fitted concentration of half-maximal effect; % is set by controls: 0 for no effect and ±100 for the full control effect; nearly all actives have a fitted effect of over 55% in size
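Luminescent ATP content (CellTiter-Glo) served as the growth readout. Knockout chicken DT40 cells expressing human TDP1 were exposed to compounds without camptothecin for a minimum 48 hr at 37 °C.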
ClpP mod = qHTS Assay for Activators of ClpP. ATP-dependent Clp protease proteolytic subunit (Bacillus subtilis (strain 168)), P80244. purified B. subtilis ClpP, FRET peptide cleavage, 20 min. Potency, µM (series often up to 57.5 µM), for the others: top-dose activity change, negative = active. 1.9% of 340,000 active; active = well fitted falling curve with a large enough effect; inconclusive = small, poorly fitted or top-dose-only effect; inactive = no such curve, though single readings can be large or run the other way; note: potency is the fitted concentration of half-maximal effect; the source files actives as falling curves though it sought activators and does not explain the sign; nearly all actives have a fitted effect of over 65% in size
Target sequence (P80244 whole entry, looked up): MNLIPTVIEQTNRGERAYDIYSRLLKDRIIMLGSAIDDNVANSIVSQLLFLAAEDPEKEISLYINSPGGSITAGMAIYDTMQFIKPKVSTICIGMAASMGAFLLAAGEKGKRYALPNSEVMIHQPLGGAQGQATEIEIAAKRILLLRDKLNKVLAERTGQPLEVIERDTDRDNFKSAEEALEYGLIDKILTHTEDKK
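FRET quenching reversal measured ClpP activation: 10 microg/mL B. subtilis ClpP at pH 8 with the FRET-FV decapeptide, read at 430 nm after 320 nm excitation. The 20-min minus 0-min signal was scaled between DMSO/no-enzyme wells and ADEP (5.8 microM final).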
The depositor's hits bear a star; i = inactive; ? = inconclusive; · = no result given; [ ] = remark or other dose. Unless noted, calls come from the whole dose curve; as a rule, active = well fitted inhibition curve with a large enough effect; inconclusive = small, poorly fitted or top-dose-only effect; inactive = flat fitted curve, though single readings scatter.

SMILES	DRD3 agonist	IL1B secr inh	DRD3 antagonist	DT40 TDP1 CPT	TDP1 cell noCPT	ClpP mod
CC(=O)c1ccc(NC(=O)CCCN2C(=O)C(c3ccccc3)Oc3cccnc32)cc1 (configuration not stated)	-1	-28	11	-25%	-26%	-2%
CCCCNC(=O)C1(C)CCN1Cc1ccc(C#N)cc1 (configuration not stated)	-5	-14	?	-24%	-12%	-5%
COc1ccc(NC(=O)N(Cc2nnc3n2CCCCC3)c2ccc(OC)c(Cl)c2)cc1	6	·	·	1%	-2%	-1%
CC(C)(Oc1ccc(Cl)cc1)C(=O)NNC(=O)c1ccc(Br)o1	21	-11	14	-7%	12%	-1%
CCN(CC)CCCn1c2c(c(SCC(=O)Nc3cccc(C(C)=O)c3)nc1=O)CCC2	-2	-10	11	0%	-26%	-11%
CC(=O)NC(c1ccc(C)cc1)c1cc([N+](=O)[O-])c2cccnc2c1O (configuration not stated)	-11	119	?	5.8µM*	15µM*	·
COc1cccc(-c2cncnc2NCCc2cnc[nH]2)c1	·	·	·	2.6µM*	?	·
O=C(NCc1ccc(Cl)cc1)c1cnc(N2CCCCC2)c2ccccc12	4	·	·	?	?	28µM*
COc1ccccc1CNC(=O)CCCCn1c(=O)c2ccccc2n(CC(=O)Nc2cccc(Cl)c2)c1=O	-6	·	·	23µM*	9.2µM*	?
CCCn1c(SCC(=O)Nc2cc(S(=O)(=O)N3CCOCC3)ccc2OC)n[nH]c1=O	-3	-20	27	-18%	-22%	3%
COc1ccc(C(=O)Nc2ccc(C(=O)N3CCC(C)CC3)cc2)cc1OC	11	-8	-21	7%	-7%	8%
CC(C)c1ccc(NC(=O)c2ccc(F)c(S(=O)(=O)N3CCCC3)c2)cc1	7	·	·	10µM*	?	0%
CN(c1ccccc1)S(=O)(=O)c1cccc(C(=O)NC2CCCC2)c1	2	-2	22	?	?	32µM*
O=C(CNC(=O)c1ccco1)Nc1cccc(Cl)c1	19	0	1	-7%	18%	-1%
CCOC(=O)c1nc(Nc2ccc(N3CCOCC3)cc2)c2ccccc2n1	7	-84*	11	?	?	0%
CCn1cc(S(=O)(=O)Nc2ncccn2)cn1	1	3	2	-8%	23%	-3%
COc1ccc(OC)c(CCNC(=O)c2cc3c(=O)oc4ccc(C)cc4c3s2)c1	3	·	·	2%	-24%	0%
CN1c2ccccc2C2(C)CCCC3=Cc4cccc([N+](=O)[O-])c4OC312 (configuration not stated)	-6	-2	-17	?	16µM*	-2%
N#CCN1CCC2(O)CCCCC2C1c1ccc2c(c1)OCO2 (configuration not stated)	-6	·	-19	3%	-30%	·
CCOc1cc(C2C(C(=O)c3ccccc3)=C(C(=O)OC)Nc3nnnn32)ccc1O (configuration not stated)	1	15	-55*	2%	-28%	1%
N#CN=c1snc(-c2ccccc2)n1-c1ccc(Br)cc1	·	·	·	?	?	2%
Cc1sc2ncnc(N3CCC(C(=O)N4CC(C)SC4=Nc4ccc(Cl)cc4)CC3)c2c1C (configuration not stated)	10	8	14	?	?	-1%
Cn1c(SCC(=O)N2c3ccccc3Sc3ccc(Cl)cc32)nnc1-c1ccco1	7	-13	10	21µM*	?	0%
O=C(NC(=S)Nc1ccccn1)c1ccccc1	0	8	7	-22%	?	9%
CC(=O)c1c(C)oc2c1cc(NS(=O)(=O)c1c(C)cc(C)cc1C)c1ccccc12	-2	·	·	·	·	0%
SMILES	DRD3 agonist	IL1B secr inh	DRD3 antagonist	DT40 TDP1 CPT	TDP1 cell noCPT	ClpP mod
CC(C)CC(=O)Nc1ccnn1C1CCN(C(=O)c2ccc(F)cc2Cl)CC1	-4	i	-24	-2%	?	1%
Cc1nc2ccccc2c(=O)n1NC(=O)c1cc(Br)ccc1Cl	1	-1	2	13%	25%	-5%
O=C(Nc1ccccc1N1CCN(C(=O)c2ccccc2)CC1)c1ccc(Br)o1	23	-1	68	?	21µM*	1%
Cc1ccc(-n2c(C)cc(C(=O)CN3CCOCC3)c2C)cc1C	-1	-4	-12	21µM*	?	3%
Cc1cc(C)c2c(SC(C)C)nc(N)nc2n1	-1	0	-23	?	18µM*	-18%
O=C(C1COc2ccccc2O1)N1CCN(c2nc3ccccc3s2)CC1 (configuration not stated)	4	i	8	?	?	1%
CN1CCN(S(=O)(=O)c2cnccc2N2CCN(c3cccc(Cl)c3)CC2)CC1	2	-50*	6	18µM*	18µM*	1%
CC(C)(C)c1cc(NC(=O)CCl)n(-c2ccccc2)n1	-8	-93*	0	?	21µM*	·
COc1cc2c(NC3CCN(C)CC3)nc(N3CCCN(C)CC3)nc2cc1OCC1CCCCN1 (configuration not stated)	·	·	·	11µM*	?	4%
COc1ccccc1OCC(=O)NNC(=O)C1CCN(c2ncnc3sc(C)c(C)c23)CC1	0	-7	23	?	13µM*	1%
C#CCN(C[C@H]1[C@H](OC(=O)NCc2ccc(OC)c(OC)c2)[C@H](OC(=O)NCc2ccc(OC)c(OC)c2)C[C@@H](C(=O)OC)[C@H]1C(=O)OC)S(=O)(=O)c1ccc(C)cc1	-7	-14	6	21µM*	13µM*	1%
CCOC(=O)c1c(C)[nH]c(C(=O)OC(C)C(=O)NC2(C#N)CCCCC2)c1C (configuration not stated)	1	-9	16	?	?	0%
CC(C)C(=O)Nc1cccc(NC(=S)NC(=O)c2ccc(Cl)cc2)c1	-14	-8	-19	?	16µM*	-1%
Cc1ncc2c(c1CNS(=O)(=O)N(C)C)CCN(C(=O)/C=C/c1ccccc1F)C2	·	·	·	13%[9.04 µM]	-13%	·
